Experimental data: the supplement of paper PMC11732987, “Enantioselective OTUD7B fragment discovery through chemoproteomics screening and high-throughput optimisation” (Communications Chemistry, 2025)

Columns and labels:
Assay in all cases: log2 ratio of Biotin-Ahx-Ub-VS probe labelling (fragment/DMSO); higher = less target engagement (more negative = stronger competition), active = hit call of the paper (q ≤ 0.05, log2 ratio ≤ -1)
Details in all cases: compound concentration: 200 uM; treatment time: 3 h
USP9X = USP9X (UniProt Q93008)
In short: (§1)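 HEK293T lysate (495 µg per sample, in Tris/CHAPS/IGEPAL buffer with protease inhibitors) was exposed in triplicate for 3 h to fragment at 200 µM or to vehicle, then to Biotin-Ahx-Ub-VS at 0.5 µM final for 1 h. Labelled DUBs were enriched on NeutrAvidin, digested with LysC and trypsin, and analysed by diaPASEF LC-MS/MS. Spectronaut label-free quantities were normalised to the global median, and values are average log2 ratios of fragment over vehicle from an unpaired t-test. Only proteins with ≥2 unique peptides were used.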

UniProt O00487 = target: UniProt O00487
In short: as §1

UniProt O00507 = target: UniProt O00507
In short: as §1

UniProt P51784 = target: UniProt P51784
In short: as §1

UniProt Q5T2D3 = target: T1, UniProt Q5T2D3
T1 sequence (whole entry): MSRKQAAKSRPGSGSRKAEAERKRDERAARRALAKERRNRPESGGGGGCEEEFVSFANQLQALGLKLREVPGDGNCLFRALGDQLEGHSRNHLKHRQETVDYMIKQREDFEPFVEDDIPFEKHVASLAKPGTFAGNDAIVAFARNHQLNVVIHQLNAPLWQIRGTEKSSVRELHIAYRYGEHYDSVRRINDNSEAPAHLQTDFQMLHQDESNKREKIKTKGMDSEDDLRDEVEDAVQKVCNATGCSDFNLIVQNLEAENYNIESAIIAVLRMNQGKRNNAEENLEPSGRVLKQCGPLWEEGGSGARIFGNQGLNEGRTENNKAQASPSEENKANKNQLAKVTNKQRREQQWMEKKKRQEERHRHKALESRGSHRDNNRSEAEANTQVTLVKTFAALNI
In short: as §1

UniProt Q8TE49 = target: T2, UniProt Q8TE49
T2 sequence (whole entry): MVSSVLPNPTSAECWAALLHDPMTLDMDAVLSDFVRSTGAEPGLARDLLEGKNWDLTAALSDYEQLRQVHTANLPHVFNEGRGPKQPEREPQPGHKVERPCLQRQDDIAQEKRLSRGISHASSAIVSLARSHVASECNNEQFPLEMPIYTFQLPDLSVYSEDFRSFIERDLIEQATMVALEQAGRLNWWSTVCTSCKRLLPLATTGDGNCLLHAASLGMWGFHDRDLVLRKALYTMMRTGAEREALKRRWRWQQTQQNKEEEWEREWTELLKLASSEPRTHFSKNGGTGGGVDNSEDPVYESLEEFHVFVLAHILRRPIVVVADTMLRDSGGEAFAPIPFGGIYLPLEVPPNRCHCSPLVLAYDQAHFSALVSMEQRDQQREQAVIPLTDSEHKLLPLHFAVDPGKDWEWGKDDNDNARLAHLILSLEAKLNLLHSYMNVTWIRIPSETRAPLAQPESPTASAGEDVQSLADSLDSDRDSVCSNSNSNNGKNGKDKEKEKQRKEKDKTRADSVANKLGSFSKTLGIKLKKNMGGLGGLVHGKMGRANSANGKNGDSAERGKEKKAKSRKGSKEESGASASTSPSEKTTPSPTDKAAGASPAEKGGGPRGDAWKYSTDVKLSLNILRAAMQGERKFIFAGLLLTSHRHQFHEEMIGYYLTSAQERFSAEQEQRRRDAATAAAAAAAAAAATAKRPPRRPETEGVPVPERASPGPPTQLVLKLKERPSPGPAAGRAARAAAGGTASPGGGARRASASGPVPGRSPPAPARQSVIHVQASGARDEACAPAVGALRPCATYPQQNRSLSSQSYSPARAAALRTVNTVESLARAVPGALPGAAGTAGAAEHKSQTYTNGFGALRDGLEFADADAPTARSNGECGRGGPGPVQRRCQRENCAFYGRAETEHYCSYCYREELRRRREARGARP
In short: as §1

UniProt Q9P2H5 = target: T3, UniProt Q9P2H5
T3 sequence (whole entry): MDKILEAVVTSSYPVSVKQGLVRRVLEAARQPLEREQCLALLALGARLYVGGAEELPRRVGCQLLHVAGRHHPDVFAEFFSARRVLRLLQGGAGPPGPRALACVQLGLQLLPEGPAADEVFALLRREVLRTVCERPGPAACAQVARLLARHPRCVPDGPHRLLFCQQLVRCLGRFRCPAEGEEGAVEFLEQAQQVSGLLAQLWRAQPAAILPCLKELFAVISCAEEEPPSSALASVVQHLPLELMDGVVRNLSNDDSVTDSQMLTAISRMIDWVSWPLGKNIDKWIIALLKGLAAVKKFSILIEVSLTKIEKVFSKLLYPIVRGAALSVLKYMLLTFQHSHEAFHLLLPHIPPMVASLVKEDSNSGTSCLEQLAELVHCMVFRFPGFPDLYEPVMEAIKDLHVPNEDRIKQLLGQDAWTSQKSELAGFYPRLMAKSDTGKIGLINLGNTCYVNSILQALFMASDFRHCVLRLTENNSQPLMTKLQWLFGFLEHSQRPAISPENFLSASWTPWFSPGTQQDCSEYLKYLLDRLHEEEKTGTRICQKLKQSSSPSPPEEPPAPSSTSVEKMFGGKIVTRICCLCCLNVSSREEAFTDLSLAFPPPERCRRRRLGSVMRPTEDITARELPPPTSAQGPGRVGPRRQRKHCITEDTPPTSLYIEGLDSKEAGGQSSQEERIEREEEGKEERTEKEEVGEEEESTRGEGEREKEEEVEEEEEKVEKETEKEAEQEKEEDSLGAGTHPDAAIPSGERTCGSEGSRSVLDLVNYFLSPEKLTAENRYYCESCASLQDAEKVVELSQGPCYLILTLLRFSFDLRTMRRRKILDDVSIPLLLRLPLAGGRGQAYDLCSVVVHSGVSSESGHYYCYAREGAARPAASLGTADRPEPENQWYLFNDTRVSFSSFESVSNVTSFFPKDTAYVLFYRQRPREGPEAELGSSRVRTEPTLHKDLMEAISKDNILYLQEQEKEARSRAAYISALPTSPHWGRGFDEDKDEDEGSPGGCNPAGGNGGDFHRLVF
In short: as §1

UniProt Q9UGI0 = target: T4, UniProt Q9UGI0
T4 sequence (whole entry): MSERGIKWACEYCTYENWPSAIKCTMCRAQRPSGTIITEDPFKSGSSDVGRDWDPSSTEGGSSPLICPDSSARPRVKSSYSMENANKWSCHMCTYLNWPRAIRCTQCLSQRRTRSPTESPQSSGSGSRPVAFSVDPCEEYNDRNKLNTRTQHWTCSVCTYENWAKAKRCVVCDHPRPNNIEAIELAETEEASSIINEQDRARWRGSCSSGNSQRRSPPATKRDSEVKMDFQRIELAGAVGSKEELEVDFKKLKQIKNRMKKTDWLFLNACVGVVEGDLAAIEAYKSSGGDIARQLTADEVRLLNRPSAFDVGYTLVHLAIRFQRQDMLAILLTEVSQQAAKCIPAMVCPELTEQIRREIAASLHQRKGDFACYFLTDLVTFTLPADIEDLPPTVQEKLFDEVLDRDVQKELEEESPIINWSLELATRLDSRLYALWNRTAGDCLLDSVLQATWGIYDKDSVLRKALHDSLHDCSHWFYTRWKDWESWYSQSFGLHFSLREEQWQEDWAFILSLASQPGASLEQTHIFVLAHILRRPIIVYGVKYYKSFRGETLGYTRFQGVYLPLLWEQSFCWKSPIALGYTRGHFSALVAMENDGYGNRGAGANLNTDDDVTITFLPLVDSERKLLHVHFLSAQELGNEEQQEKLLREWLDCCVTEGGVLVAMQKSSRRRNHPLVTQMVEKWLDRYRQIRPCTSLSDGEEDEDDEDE
In short: as §1

YOD1 = target: T5, YOD1 (UniProt Q5VVQ6)
T5 sequence (whole entry): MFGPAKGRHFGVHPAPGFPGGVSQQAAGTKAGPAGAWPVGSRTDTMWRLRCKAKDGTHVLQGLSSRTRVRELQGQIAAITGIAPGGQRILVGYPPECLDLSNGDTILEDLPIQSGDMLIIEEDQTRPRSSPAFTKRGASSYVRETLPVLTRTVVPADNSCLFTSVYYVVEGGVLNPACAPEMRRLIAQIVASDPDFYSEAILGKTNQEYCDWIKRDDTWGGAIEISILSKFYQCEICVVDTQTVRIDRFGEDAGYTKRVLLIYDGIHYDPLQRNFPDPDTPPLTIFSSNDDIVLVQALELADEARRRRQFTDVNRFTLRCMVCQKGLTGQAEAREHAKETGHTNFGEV
In short: as §1

Measured: log2 ratio of Biotin-Ahx-Ub-VS probe labelling

Sequence of UniProt P51784 (P51784 whole entry): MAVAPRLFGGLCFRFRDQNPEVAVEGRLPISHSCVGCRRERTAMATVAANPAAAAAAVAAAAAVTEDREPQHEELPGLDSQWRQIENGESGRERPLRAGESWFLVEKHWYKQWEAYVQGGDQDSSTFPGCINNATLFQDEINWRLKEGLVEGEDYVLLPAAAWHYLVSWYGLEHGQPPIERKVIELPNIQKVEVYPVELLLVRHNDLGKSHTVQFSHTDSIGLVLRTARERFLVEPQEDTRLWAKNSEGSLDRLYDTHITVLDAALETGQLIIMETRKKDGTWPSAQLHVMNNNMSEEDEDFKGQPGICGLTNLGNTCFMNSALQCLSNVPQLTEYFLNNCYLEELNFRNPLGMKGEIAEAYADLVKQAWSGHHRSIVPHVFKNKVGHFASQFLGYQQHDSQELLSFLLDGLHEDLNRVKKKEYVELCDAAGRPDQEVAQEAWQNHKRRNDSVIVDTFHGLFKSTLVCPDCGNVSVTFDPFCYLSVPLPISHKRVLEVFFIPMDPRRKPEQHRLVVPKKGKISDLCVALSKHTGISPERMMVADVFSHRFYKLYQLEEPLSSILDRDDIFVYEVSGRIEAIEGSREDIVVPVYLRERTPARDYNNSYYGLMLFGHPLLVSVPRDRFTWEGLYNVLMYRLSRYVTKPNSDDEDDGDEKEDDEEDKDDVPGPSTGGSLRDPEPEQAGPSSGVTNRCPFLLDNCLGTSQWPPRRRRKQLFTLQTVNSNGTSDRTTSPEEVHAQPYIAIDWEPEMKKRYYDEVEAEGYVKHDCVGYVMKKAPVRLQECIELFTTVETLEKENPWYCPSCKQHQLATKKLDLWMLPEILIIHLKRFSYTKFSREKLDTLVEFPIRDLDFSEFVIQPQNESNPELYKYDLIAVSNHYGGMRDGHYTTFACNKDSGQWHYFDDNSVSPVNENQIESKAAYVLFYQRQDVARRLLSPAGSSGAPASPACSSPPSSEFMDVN
Sequence of UniProt O00487 (O00487 whole entry): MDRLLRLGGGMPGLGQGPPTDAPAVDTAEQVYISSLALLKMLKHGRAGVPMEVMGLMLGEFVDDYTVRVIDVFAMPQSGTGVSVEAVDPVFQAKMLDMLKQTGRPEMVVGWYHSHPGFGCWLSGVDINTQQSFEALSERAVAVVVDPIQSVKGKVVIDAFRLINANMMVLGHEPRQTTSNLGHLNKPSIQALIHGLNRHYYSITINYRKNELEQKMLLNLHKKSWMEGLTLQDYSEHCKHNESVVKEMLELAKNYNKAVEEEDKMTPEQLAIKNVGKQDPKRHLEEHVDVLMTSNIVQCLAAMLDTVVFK
Sequence of UniProt O00507 (O00507 whole entry): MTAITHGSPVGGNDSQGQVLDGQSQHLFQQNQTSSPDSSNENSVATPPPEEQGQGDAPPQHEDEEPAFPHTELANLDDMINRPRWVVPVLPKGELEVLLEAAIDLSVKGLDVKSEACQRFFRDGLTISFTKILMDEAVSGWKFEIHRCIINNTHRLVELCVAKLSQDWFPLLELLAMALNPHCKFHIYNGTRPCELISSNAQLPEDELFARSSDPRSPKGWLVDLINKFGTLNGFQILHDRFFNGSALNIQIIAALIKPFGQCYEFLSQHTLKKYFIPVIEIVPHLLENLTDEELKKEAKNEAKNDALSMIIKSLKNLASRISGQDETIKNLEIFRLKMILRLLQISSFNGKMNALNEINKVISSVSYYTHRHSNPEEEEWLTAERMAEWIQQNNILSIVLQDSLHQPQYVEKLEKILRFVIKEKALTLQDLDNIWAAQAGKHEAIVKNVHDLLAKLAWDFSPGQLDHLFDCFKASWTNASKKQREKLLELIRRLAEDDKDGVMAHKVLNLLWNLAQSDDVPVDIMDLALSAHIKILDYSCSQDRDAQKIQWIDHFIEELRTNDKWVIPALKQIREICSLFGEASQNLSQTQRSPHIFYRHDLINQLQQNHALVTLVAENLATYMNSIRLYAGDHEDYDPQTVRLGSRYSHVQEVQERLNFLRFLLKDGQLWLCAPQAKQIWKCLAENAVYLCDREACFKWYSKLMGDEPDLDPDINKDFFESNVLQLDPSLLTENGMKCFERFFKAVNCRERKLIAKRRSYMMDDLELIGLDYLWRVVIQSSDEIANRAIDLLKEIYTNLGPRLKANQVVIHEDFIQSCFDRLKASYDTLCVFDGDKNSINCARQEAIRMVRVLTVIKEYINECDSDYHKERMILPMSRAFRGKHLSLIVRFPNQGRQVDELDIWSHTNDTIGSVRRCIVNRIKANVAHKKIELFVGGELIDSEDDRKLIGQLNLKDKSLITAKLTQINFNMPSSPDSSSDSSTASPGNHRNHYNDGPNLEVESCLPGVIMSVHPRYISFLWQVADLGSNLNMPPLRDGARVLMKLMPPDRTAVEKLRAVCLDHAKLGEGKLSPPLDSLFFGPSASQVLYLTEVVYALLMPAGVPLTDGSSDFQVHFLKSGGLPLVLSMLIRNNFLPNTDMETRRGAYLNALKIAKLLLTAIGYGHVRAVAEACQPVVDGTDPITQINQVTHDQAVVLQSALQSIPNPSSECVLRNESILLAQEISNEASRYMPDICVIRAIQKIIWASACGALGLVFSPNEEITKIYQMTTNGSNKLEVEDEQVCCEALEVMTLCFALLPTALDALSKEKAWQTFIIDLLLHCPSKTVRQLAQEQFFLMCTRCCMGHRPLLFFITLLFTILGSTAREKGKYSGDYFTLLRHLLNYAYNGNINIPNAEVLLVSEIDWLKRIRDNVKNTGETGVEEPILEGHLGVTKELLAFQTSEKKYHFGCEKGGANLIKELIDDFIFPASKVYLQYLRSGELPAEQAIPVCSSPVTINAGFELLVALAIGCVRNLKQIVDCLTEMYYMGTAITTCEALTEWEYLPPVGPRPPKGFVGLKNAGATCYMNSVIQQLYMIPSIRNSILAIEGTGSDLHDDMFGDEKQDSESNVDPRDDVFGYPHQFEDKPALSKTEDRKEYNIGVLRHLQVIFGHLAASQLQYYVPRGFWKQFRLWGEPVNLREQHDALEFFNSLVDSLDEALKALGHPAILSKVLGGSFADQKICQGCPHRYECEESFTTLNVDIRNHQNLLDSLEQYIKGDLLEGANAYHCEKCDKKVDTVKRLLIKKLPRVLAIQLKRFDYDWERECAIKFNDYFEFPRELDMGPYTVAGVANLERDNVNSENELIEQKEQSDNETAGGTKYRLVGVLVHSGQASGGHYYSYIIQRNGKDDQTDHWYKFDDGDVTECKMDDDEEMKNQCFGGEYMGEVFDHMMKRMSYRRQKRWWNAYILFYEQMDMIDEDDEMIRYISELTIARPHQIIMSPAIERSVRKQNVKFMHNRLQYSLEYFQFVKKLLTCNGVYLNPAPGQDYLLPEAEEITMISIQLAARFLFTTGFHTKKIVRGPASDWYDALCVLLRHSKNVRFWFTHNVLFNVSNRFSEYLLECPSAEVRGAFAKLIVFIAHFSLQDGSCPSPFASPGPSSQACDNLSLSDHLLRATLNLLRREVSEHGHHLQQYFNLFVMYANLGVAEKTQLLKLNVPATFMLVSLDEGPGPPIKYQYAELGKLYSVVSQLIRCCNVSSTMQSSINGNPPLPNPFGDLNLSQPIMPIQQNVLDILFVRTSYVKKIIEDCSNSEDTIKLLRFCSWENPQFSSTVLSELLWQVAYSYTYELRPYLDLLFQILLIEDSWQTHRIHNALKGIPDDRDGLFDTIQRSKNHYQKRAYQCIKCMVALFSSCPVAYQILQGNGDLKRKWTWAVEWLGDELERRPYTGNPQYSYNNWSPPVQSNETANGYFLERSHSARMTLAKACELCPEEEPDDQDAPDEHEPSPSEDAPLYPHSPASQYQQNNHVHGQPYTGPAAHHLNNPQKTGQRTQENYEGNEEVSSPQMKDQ

COCC[C@@H](NC(=O)CCl)c1ccccc1
inactive: USP9X -0.0244 | UniProt O00487 -0.0153 | UniProt O00507 -0.0256 | UniProt P51784 0.0932 | UniProt Q5T2D3 -0.0591 | UniProt Q8TE49 -0.208 | UniProt Q9P2H5 -0.159 | UniProt Q9UGI0 -0.681 | YOD1 0.231
